# The source made the active and inactive calls. Unless noted, the rule behind the calls is not given here.
# Columns and labels:
# [1] = tested on: Wnt5a (protein binding on small-molecule microarray); test: Wnt5a binders on small-molecule microarray, primary screen, biophysical, 635/667 nm fluorescence (AID 1142); conditions: 635 nm fluorescence, higher = more signal;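 note: fluorescence read at 667 nm with signal to noise per printed feature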
# [2] = cell viability in Huh7 cells, primary screen, cytotoxicity control for HCV replication inhibitor project, CellTiter-Glo luminescence, basal, 48 h (AID 1143); conditions: Huh7 HCV replicon, higher = more signal, called active from +8 up or from −8 down;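 note: Huh7 hepatoma cells carrying a hepatitis C replication reporter with no stimulus; test concentration not given here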
# [3] = P. aeruginosa biofilm formation inhibitors, primary screen, PAO1 strain, BacTiter-Glo luminescence, LB-PBS (AID 1144); conditions: 12 h, higher = more signal
# [4] = CREB reporter modulators without forskolin, primary screen, cell-based, PC12, CRE-LacZ reporter, unstimulated (AID 1145); conditions: no forskolin, luminescence, 4.5 h, higher = more signal, called active from +8 up or from −8 down
# [5] = CREB reporter modulators under forskolin, primary screen, cell-based, PC12, CRE-LacZ reporter, forskolin-stimulated (AID 1146); conditions: luminescence, 4.5 h, higher = more signal, called active from +8 up or from −8 down;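 note: PC12 cells with 6xCRE LacZ reporter stimulated by forskolin 10 µM; beta-galactosidase reporter signal reflecting CREB driven transcription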
# [6] = biological target: Streptavidin (Streptomyces avidinii) (UniProt P22629); test: streptavidin binders on small-molecule microarray, primary screen, artefact control for SMM compound annotation, biophysical, 635/667 nm fluorescence (AID 1147); conditions: streptavidin binding, higher = more signal;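 note: signal reflects streptavidin binding to arrayed compounds as a control protein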
# [7] = small-molecule binders of probe aInhba, primary screen, biochemical, small-molecule microarray, 635/667 nm fluorescence (AID 1148); conditions: higher = more signal;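 note: score merges 667nm spot fluorescence with signal-to-noise for antibody binding to printed compounds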
# Torsin-1A (Homo sapiens) [8] = biological target: Torsin-1A (Homo sapiens) (UniProt O14656); test: torsin A binders from cell lysate, primary screen, small-molecule microarray, wild-type, 635/667 nm (AID 1149); conditions: COS7 hTOR1A-WT lysate, 635 nm fluorescence, higher = more signal
# Torsin-1A (Homo sapiens) [9] = biological target: Torsin-1A (Homo sapiens) (UniProt O14656); test: small-molecule binders of mutant TOR1A in lysate, primary screen, cell lysate, small-molecule microarray, COS7 lysate, 635/667 nm fluorescence (AID 1150); conditions: COS7 hTOR1A mutant lysate, 635 nm fluorescence, higher = more signal;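 note: score pools 667 nm emission and signal to noise measuring lysate protein binding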
# [10] = tested on: Sonic hedgehog protein (Shh); test: small-molecule binders of Shh protein, primary screen, biochemical, small-molecule microarray, 635/667 nm fluorescence (AID 1151); conditions: small-molecule microarray binding, 635 nm fluorescence; higher = more signal;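 note: Shh protein binding to compounds spotted on small-molecule microarray slides; score combines spot fluorescence intensity with signal-to-noise across triplicate slides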
# [11] = E. coli DRC41 culture turbidity changes, primary screen, E. coli filamentation inducer project, strain DRC41, OD650, 48 h (AID 1152);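 note: E. coli MC1000 strain DRC41 lacking acrAB efflux pump and sulA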; conditions: E. coli DRC41 (acrAB sulA), higher = more signal, called active from +8 up or from −8 down
# [12] = small-molecule binders of probe aLefty1, primary screen, biochemical, small-molecule microarray, 635/667 nm fluorescence (AID 1153); conditions: higher = more signal;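 note: score merges spot fluorescence with signal-to-noise ratio from the scanned slide images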
# [13] = PSAC antagonists in infected red cells, primary screen, cell-based, P. falciparum Indochina, OD700, 1 h (AID 1154); conditions: P. falciparum Indochina infected RBC osmotic lysis, higher = more signal, called active from +8 up or from −8 down
# [14] = PSAC antagonists in infected red cells, primary screen, cell-based, P. falciparum Indochina, OD700, 2 h (AID 1155);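 note: lysis reports solute entry through the parasite surface anion channel PSAC; channel blockers reduce lysis of infected cells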; conditions: P. falciparum Indochina infected erythrocytes, osmotic lysis OD700; higher = more signal, called active from +8 up or from −8 down
# [15] = osmotic lysis modulators in infected erythrocytes, primary screen, PSAC antagonist project, cell-based, P. falciparum Indochina, OD700, 3 h (AID 1156); conditions: higher = more signal, called active from +8 up or from −8 down
# [16] = PSAC antagonists in infected red cells, primary screen, cell-based, P. falciparum Indochina, OD700, 18 h (AID 1157); conditions: P. falciparum Indochina infected erythrocytes, osmotic lysis OD700, 18 h; higher = more signal, called active from +8 up or from −8 down
# [17] = modulators of S6 phosphorylation in cells, primary screen, cell-based, A549, cytoblot, luminescence, serum-stimulated (AID 1158); conditions: A549 phospho-S6 cytoblot, 5 h, higher = more signal;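 note: serum-stimulated A549 lung adenocarcinoma cells; signal is phosphorylated S6 detected by cytoblot immunostaining with HRP secondary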
# [18] = biological target: NADPH oxidase 2 (Homo sapiens) (UniProt P04839); test: NOX2-dependent H2O2 signal modulators, primary screen, NOX inhibitor project, cell-based, HEK293-NOX2, PMA-stimulated, Amplex Red fluorescence (AID 1159); conditions: 45 min, higher = more signal, called active from +8 up or from −8 down; note: test concentration not given here
# [19] = biological target: NADPH oxidase 4 (Homo sapiens) (UniProt Q9NPH5); test: NOX4-dependent H2O2 signal modulators, primary screen, NOX inhibitor project, cell-based, HEK293-NOX4, tetracycline-induced, Amplex Red fluorescence (AID 1160); conditions: 45 min, higher = more signal, called active from +8 up or from −8 down
# [20] = biological target: NADPH oxidase 5 (Homo sapiens) (UniProt Q96PH1); test: NOX5-dependent H2O2 signal modulators, primary screen, NOX inhibitor project, cell-based, HEK293-NOX5, Amplex Red fluorescence (AID 1161); conditions: HEK293-NOX5, ionomycin, 45 min, higher = more signal
# Sequence of NADPH oxidase 5 (Homo sapiens) (Q96PH1 whole entry, looked up): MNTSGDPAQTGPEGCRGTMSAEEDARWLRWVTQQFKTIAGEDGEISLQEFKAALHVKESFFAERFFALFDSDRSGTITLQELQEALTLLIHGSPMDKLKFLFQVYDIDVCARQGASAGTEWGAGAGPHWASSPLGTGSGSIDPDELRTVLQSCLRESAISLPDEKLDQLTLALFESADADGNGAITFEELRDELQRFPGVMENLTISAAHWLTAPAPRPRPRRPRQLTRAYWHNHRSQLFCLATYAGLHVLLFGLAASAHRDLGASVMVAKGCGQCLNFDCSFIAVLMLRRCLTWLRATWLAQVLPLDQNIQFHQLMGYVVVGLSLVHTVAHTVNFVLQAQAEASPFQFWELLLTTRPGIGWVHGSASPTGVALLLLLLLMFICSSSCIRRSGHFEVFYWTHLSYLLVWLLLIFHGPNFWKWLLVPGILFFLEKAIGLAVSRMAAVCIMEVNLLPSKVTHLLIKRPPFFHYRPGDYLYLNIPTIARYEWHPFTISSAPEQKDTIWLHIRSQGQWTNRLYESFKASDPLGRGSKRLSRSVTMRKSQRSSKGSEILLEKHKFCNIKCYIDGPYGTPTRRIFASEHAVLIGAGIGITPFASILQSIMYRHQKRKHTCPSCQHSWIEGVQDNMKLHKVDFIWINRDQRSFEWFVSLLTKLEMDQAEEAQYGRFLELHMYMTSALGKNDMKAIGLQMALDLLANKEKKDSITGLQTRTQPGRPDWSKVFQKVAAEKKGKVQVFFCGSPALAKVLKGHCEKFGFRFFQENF
# Sequence of Torsin-1A (Homo sapiens) (O14656 whole entry, looked up): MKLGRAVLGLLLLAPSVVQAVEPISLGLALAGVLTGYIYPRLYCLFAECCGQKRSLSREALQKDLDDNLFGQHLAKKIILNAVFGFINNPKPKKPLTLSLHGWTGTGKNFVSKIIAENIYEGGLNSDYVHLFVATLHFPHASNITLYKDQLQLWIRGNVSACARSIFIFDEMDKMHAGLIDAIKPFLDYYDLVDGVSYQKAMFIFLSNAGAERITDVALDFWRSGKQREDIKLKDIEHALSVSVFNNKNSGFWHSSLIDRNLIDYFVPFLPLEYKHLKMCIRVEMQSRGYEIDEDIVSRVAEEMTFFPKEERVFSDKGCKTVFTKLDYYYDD
# Sequence of Streptavidin (Streptomyces avidinii) (P22629 whole entry, looked up): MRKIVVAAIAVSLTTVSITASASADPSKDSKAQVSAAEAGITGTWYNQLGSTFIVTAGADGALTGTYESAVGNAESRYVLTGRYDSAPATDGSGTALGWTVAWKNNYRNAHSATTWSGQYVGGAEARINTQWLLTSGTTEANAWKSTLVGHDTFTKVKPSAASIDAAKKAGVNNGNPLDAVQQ
# Sequence of NADPH oxidase 2 (Homo sapiens) (P04839 whole entry, looked up): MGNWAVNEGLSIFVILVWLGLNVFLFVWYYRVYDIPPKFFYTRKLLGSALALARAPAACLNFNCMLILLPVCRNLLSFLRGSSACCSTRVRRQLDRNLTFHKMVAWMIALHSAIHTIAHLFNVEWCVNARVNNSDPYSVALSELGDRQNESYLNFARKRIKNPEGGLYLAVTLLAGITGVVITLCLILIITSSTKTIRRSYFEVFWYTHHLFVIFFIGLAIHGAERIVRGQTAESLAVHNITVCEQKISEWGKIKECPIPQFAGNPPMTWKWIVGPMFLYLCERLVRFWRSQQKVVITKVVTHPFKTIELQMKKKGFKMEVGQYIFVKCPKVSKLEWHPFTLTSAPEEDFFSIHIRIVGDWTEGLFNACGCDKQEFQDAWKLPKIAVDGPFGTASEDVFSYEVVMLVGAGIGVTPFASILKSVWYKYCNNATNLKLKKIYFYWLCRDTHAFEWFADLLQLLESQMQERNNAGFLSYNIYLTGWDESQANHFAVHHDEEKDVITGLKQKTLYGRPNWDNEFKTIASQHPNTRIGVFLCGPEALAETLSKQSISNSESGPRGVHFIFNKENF
# Sequence of NADPH oxidase 4 (Homo sapiens) (Q9NPH5 whole entry, looked up): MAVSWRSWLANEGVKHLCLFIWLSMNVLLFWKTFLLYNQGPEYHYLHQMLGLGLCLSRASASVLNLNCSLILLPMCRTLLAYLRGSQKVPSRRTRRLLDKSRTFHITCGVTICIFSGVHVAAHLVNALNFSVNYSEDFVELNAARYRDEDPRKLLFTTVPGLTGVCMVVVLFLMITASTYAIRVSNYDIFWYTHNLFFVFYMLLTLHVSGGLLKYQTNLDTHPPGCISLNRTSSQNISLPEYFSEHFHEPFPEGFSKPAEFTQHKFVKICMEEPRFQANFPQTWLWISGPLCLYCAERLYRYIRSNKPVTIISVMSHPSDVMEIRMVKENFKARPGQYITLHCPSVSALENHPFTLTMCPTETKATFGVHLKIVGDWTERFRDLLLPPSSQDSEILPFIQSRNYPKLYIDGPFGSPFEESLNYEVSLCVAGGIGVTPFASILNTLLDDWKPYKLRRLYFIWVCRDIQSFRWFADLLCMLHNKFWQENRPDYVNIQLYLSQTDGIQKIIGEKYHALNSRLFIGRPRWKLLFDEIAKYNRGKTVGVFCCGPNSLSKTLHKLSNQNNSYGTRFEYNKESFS
SMILES,composite z-score [1],z-score [2],z-score [3],z-score [4],z-score [5],composite z-score [6],composite z-score [7],composite z-score (Torsin-1A (Homo sapiens) [8]),composite z-score (Torsin-1A (Homo sapiens) [9]),composite z-score [10],z-score [11],composite z-score [12],z-score [13],z-score [14],z-score [15],z-score [16],z-score [17],z-score [18],z-score [19],z-score [20]
CCCC[C@H]1CN2[C@@H](CC[C@@H](C)[C@@H]2c2ccc(Br)cc2)C(=O)O1,0.132,-1.44 (inactive),0.616 (inactive),0.755 (inactive),-0.0888 (inactive),0.426,-0.0494,0.836,0.716,0.456,-0.461 (inactive),-0.0275,2.91 (inactive),0.809 (inactive),-0.192 (inactive),0.711 (inactive),-0.46,1.43 (inactive),0.516 (inactive),1.47
C#CCCCON=C1C[C@@H](O)[C@@H](O)[C@@H]2[C@@H]3C(=O)N(CC)C(=O)[C@@H]3CC[C@H]12,0.401,0.0934 (inactive),0.203 (inactive),0.252 (inactive),0.0606 (inactive),0.0761,-0.0986,0.259,0.937,0.275,0.135 (inactive),-0.0035,0.129 (inactive),0.238 (inactive),-0.0312 (inactive),0.0581 (inactive),-0.403,-0.88 (inactive),-0.231 (inactive),0.15
CO[C@@H]1C=CCC(=O)N[C@@H](C)C(=O)OC[C@@H](NS(=O)(=O)c2ccc(C)cc2)[C@H](C)C=CCC(=O)OC[C@H]1C,-0.0979,-1.03 (inactive),0.225 (inactive),0.155 (inactive),-1.23 (inactive),-0.536,-0.304,0.527,0.514,1.08,-0.481 (inactive),-0.141,0.0412 (inactive),0.149 (inactive),-0.802 (inactive),0.109 (inactive),-0.327,-9.51 (active),0.732 (inactive),-0.0177
CC(C)=NOC(C)CN1CCCCc2nc(C)c(C)cc21 (stereo not given),0.243,0.479 (inactive),0.282 (inactive),-0.236 (inactive),0.0266 (inactive),-0.28,0.0314,0.765,0.346,0.681,-0.866 (inactive),-0.145,-0.147 (inactive),-0.16 (inactive),-0.565 (inactive),0.195 (inactive),-0.618,-0.0962 (inactive),-0.278 (inactive),-0.417
C=CC[C@@H]1C=C[C@H](ON=C(C)CCN2CCCCc3nc(C)c(C)cc32)[C@@H](CO)O1,0.291,-1.25 (inactive),0.701 (inactive),1.72 (inactive),0.578 (inactive),-0.208,-0.179,2.03,1.52,2.05,-0.813 (inactive),-0.0547,1.07 (inactive),0.547 (inactive),0.325 (inactive),0.392 (inactive),-0.53,-0.953 (inactive),-0.352 (inactive),-0.424
CCOC(=O)CCN1C(=O)[C@H]2[C@H]3[C@H](O)[C@H](O)CC(=NNC(=O)OCc4ccccc4)[C@H]3CC[C@H]2C1=O,0.126,-1.31 (inactive),-0.326 (inactive),1.07 (inactive),-0.253 (inactive),-0.362,-0.0781,1.95,2.44,0.968,-0.351 (inactive),-0.0162,0.992 (inactive),0.0095 (inactive),0.0794 (inactive),0.0606 (inactive),-0.707,1.28 (inactive),0.327 (inactive),0.595
CCOC(=O)[C@H](CC(C)C)NC(=O)CCC1CC(OC(=O)NCc2ccc3c(c2)OCO3)CC2(CCCC(COC(=O)NCCOC)O2)O1 (stereo not given in full),-0.0334,-0.413 (inactive),0.211 (inactive),0.56 (inactive),0.59 (inactive),0.0301,-0.0006,-0.0402,0.354,1.46,-2.3 (inactive),0.292,1.3 (inactive),0.529 (inactive),-0.535 (inactive),0.0508 (inactive),-0.421,-0.288 (inactive),-0.0492 (inactive),0.144
CCN1C(=O)[C@H]2[C@H]3[C@H](O)[C@H](O)CC(=NO[C@@H](C)c4cc(-c5c(C)cc(C)cc5C)no4)[C@@H]3CC[C@H]2C1=O,0.266,-1.74 (inactive),0.847 (inactive),2.08 (inactive),0.205 (inactive),0.203,0.0756,1.22,1.33,1.15,0.663 (inactive),-0.103,2.34 (inactive),0.496 (inactive),0.504 (inactive),0.588 (inactive),-0.428,0.204 (inactive),0.175 (inactive),0.211
CC(C)(C)N1C(=O)[C@H]2[C@H]3[C@H](O)[C@H](O)CC(=NNC(=O)OCc4ccccc4)[C@H]3CC[C@H]2C1=O,0.0281,-3.97 (inactive),-0.497 (inactive),1.34 (inactive),0.549 (inactive),-0.107,0.125,0.436,0.591,0.897,-1.57 (inactive),-0.0966,0.988 (inactive),-0.0262 (inactive),0.374 (inactive),-1.13 (inactive),0.827,-1.18 (inactive),-0.074 (inactive),-1.11

# Source: PubChem BioAssay
